A number with no mark means an inactive call. Inconclusive results are not listed. Where a call stands in place of a potency, no number is given. Calls of active or inactive are those of the source. Unless noted, the call rests on the fitted dose curve; in most records, active means well fitted curve in the direction sought with a large enough effect in the repeat runs; inconclusive means weak or mixed curves; inactive means no such curve, though single readings can be large; an effect the other way counts as inactive or inconclusive.
Tests used:
[1] = qHTS assay to identify small molecule antagonists of the estrogen related receptor (ERR) signaling pathway from Tox21 library - cell viability counter screen (AID 1224834); further: nearly all actives have a fitted effect of over 30% in size; further: potency means the concentration at half of the fitted maximal effect
How it was run: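 Compounds in DMSO were pinned onto ERR cells that had been incubated for 6 h, and the plates were held at 37 C for 17.5 h. CellTiter-Fluor reagent was then added and fluorescence was measured after 30 min.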

[2] = biological target: Luciferin 4-monooxygenase (Photinus pyralis) (UniProt P08659); experiment: qHTS assay to identify small molecule inhibitors of firefly luciferase (AID 1224835); further: nearly all actives have a fitted effect of over 25% in size; further: potency means the concentration at half of the fitted maximal effect
Luciferin 4-monooxygenase (Photinus pyralis), sequence (P08659 whole entry, looked up): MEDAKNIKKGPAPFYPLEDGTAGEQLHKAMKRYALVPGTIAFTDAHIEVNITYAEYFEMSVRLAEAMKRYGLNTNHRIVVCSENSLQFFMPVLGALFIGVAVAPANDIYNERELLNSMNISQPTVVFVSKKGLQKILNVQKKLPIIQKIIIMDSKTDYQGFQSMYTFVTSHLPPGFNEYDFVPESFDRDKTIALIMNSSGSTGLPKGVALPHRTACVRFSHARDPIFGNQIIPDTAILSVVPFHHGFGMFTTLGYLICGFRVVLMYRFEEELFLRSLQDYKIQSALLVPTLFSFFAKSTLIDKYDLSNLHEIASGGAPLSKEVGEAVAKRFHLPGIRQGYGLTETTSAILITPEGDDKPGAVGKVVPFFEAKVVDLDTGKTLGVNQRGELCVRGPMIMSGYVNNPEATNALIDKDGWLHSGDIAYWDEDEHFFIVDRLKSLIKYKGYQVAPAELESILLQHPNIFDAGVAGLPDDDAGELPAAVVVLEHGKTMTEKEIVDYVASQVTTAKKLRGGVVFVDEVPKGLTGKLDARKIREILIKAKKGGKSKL
How it was run: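 Biochemical qHTS: compounds run as interplate titrations against purified firefly enzyme, with D-luciferin and ATP each at its KM concentration. Light output recorded by CCD imaging.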

[3] = qHTS assay to identify small molecule antagonists of the constitutive androstane receptor (CAR) signaling pathway - cell viability counter screen (AID 1224837); further: nearly all actives have a fitted effect of over 45% in size; further: potency means the concentration at half of the fitted maximal effect
How it was run: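 Cells are seeded, rested 4 hr at 37 C/5% CO2, dosed with compound (15-point series) and 50 nM CITCO, incubated a further 23 hr, and then CellTiter-Fluor reagent is added before fluorescence is read. The line is HepG2 with stable hCAR and CYP2B6-2.2kb.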

[4] = biological target: Nuclear receptor subfamily 1 group I member 3 (Homo sapiens) (UniProt Q14994); experiment: qHTS assay to identify small molecule antagonists of the constitutive androstane receptor (CAR) signaling pathway (AID 1224838);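 further: HepG2 cells stably expressing hCAR with CYP2B6 luciferase reporter stimulated by CITCO; nearly all actives have a fitted effect of over 40% in size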; further: potency means the concentration at half of the fitted maximal effect
Nuclear receptor subfamily 1 group I member 3 (Homo sapiens), sequence (Q14994 whole entry, looked up): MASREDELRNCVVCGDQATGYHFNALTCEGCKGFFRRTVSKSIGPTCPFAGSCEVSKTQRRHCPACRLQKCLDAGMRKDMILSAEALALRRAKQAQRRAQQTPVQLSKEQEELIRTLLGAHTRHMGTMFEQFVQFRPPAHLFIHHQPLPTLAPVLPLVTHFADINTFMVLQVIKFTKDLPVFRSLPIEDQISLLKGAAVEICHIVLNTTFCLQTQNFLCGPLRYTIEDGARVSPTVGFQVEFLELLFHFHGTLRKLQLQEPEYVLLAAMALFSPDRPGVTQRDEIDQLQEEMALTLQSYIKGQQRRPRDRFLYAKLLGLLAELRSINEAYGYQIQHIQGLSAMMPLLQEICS
How it was run: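 Luminescence from a CYP2B6-2.2kb promoter reporter in hCAR-expressing HepG2 cells reflects CAR signaling. Cells received compounds at 15 concentrations and 50 nM CITCO (final), then incubated 24 h at 37 C/5% CO2.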

[5] = biological target: Nuclear receptor subfamily 1 group I member 3 (Homo sapiens) (UniProt Q14994); experiment: qHTS assay to identify small molecule agonists of the constitutive androstane receptor (CAR) signaling pathway (AID 1224839);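 further: HepG2 cells stably carrying human CAR and a CYP2B6 luciferase reporter; nearly all actives have a fitted effect of over 15% in size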
How it was run: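 Luminescence read-out (ONE-Glo, 30 min, room temperature) from double-stable HepG2-CYP2B6-hCAR cells exposed 24 h to 15-point compound series in presence of 0.75 uM PK11195 final.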

[6] = qHTS assay to identify small molecule antagonists of the estrogen related receptor signaling pathway with the pleiotropic PPARgamma coactivator (PGC) from Tox21 10K library - cell viability counter screen (AID 1224840; active means well fitted cell-killing curve with a large enough effect in the repeat runs, not every such curve was filed as active; further: nearly all actives have a fitted effect of over 40% in size; further: potency means the concentration at half of the fitted maximal effect)
How it was run: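 Cell viability is measured by CellTiter-Fluor fluorescence in PGC/ERR cells that receive compounds after a 6-hour attachment period and are then incubated 17.5 hours at 37 C.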

[7] = biological target: Thyrotropin receptor (Homo sapiens) (UniProt P16473); experiment: qHTS assay to identify small molecule agonists of the thyroid stimulating hormone receptor (TSHR) signaling pathway (AID 1224843; calls by dose curve; further: nearly all actives have a fitted effect of over 45% in size)
Thyrotropin receptor (Homo sapiens), sequence (P16473 whole entry, looked up): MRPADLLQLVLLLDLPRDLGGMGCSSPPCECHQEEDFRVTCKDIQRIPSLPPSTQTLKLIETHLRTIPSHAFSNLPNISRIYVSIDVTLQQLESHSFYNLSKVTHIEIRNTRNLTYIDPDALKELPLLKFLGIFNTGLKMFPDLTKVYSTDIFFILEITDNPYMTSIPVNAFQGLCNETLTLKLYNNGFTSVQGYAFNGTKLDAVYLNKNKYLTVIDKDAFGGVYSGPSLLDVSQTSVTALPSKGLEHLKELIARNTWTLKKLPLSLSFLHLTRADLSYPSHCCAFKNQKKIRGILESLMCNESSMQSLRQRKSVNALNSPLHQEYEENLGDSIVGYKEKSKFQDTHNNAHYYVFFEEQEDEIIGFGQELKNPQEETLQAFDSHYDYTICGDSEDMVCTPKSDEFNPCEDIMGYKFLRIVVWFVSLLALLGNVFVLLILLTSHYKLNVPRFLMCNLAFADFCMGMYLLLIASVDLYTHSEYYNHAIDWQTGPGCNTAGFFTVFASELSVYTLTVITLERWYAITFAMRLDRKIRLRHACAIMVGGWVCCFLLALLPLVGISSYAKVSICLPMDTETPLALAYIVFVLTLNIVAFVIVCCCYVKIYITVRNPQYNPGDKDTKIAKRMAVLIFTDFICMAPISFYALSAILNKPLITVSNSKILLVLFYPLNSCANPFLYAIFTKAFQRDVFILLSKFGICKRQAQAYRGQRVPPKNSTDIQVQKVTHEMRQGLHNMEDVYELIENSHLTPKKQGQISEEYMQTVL
How it was run: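 Agonist-mode screen: TSHR HEK293 cells received test chemicals for half an hour at room temperature, then HTRF cAMP detection reagents for one hour prior to fluorescence measurement. Each chemical ran as a 15-concentration series, triplicated.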

[8] = qHTS assay to identify small molecule agonists of the hypoxia (HIF-1) signaling pathway - cell viability counter screen (AID 1224844; calls by dose curve; further: nearly all actives have a fitted effect of over 50% in size; further: potency means the concentration at half of the fitted maximal effect)
How it was run: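 Viability counter screen: HRE-bla ME-180 cells plated 5 hrs before compound addition, treated 17 hrs at 37C and 5% CO2, then CellTiter-Glo added after the FRET reporter read; luminescence after 30 min.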

[9] = qHTS assay to identify small molecule agonists of H2AX (AID 1224845; active means well fitted activation curve with a large enough effect in the signal ratio in the repeat runs, not every such curve was filed as active; the % refers to the signal ratio)
How it was run: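 Wild-type CHO-K1 cells, plated overnight, exposed 3hr at 37C to 15 concentrations (0.76% DMSO final). Lysed, then HTRF anti-pH2AX (S139) cryptate and anti-H2AX-d2 antibodies, 24 hr room temperature; 665/620 nm emission read.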

[10] = qHTS assay to identify small molecule agonists of the hypoxia (HIF-1) signaling pathway (AID 1224846; active means well fitted activation curve with a large enough effect in the signal ratio in the repeat runs, not every such curve was filed as active; the % refers to the signal ratio)
How it was run: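 Agonist mode reporter screen. ME-180 cells stably expressing bla under HRE control received test compounds in DMSO for 17 hrs (37C, 5% CO2), and beta-lactamase activity was then detected with the CCF4-AM FRET substrate.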

[11] = qHTS assay to identify small molecule agonists of H2AX - cell viability counter screen (AID 1224847; calls by dose curve; further: nearly all actives have a fitted effect of over 30% in size; further: potency means the concentration at half of the fitted maximal effect)
How it was run: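 CHO-K1 wt, 1000 cells/well, o/n 37C; cpds 15 conc, 3 h 37C, 0.76% DMSO; CellTiter-Glo, 30 min RT, luminescence.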

[12] = qHTS RealTime-Glo MT Cell Viability Assay in HepG2 cells - 24 hour (AID 1224867); further: nearly all actives have a fitted effect of over 50% in size; further: potency means the concentration at half of the fitted maximal effect
How it was run: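 qHTS, HepG2, 600 cells/well, RealTime-Glo (NanoLuc + prosubstrate) added with cells; 5 h preincubation; DMSO compound addition; 37 C; luminescence at 0/8/16/24/32/40 h.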

[13] = qHTS RealTime-Glo MT Cell Viability Assay in HEK293 cells - 32 hour (AID 1224868); further: nearly all actives have a fitted effect of over 50% in size; further: potency means the concentration at half of the fitted maximal effect
How it was run: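 Assay medium contained NanoLuc luciferase plus cell-permeant prosubstrate, added with HEK293 cells at 600 cells/well. After 5 h at 37 C/5% CO2 compounds were added; plates stayed at 37 C for 40 h with serial luminescence reads.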

[14] = A CellTox Green Cytotoxicity Assay to monitor cytotoxicity in HEK293 cells - 0 hour (AID 1224869); further: nearly all actives have a fitted effect of over 50% in size
How it was run: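 Dead-cell fluorescence measured kinetically: asymmetric cyanine dye, HEK293, 600 cells/well, 5 h settle, 23 nL cpd/DMSO, 37 C, reads 0–40 h every 8 h.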

[15] = qHTS RealTime-Glo MT Cell Viability Assay in HepG2 cells - 40 hour (AID 1224870); further: nearly all actives have a fitted effect of over 50% in size
How it was run: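 HepG2 cells (600/well) mixed with RealTime-Glo MT reagent, settled 5 h at 37 C/5% CO2 before compound addition. Nonlytic NanoLuc luminescence from viable-cell prosubstrate reduction read repeatedly during 40 h treatment at 37 C.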

[16] = qHTS assay to identify small molecule antagonists of the estrogen related receptor signaling pathway with the pleiotropic PPARgamma coactivator (PGC) from Tox21 10K library (AID 1224841; call rule not given here; further: potency means the concentration at half of the fitted maximal effect)
How it was run: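 Cells stably carrying the PGC/ERR reporter, seeded at 2,000 per well, received pin-transferred compounds 6 h post-plating. Exposure lasted 18 h at 37 C. Signal: One-Glo luminescence.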

[17] = qHTS assay to identify small molecule agonists of the estrogen related receptor signaling pathway with the pleiotropic PPARgamma coactivator (PGC) from Tox21 10K library (AID 1224842); further: nearly all actives have a fitted effect of over 15% in size
How it was run: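 PGC/ERR reporter cell line, 2,000 cells per well, incubated 6 h at 37 C before 23 nL compound in DMSO was added. After 18 h at 37 C, One-Glo luminescence read following 30 min at room temperature.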

[18] = qHTS assay to identify small molecule antagonists of the estrogen related receptor (ERR) signaling pathway from Tox21 library (AID 1224848); further: nearly all actives have a fitted effect of over 50% in size; further: potency means the concentration at half of the fitted maximal effect
How it was run: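 Quantitative high-throughput format: ERR reporter cells (2,000/well) pre-incubated 6 h, treated 18 h at 37 C with compounds in DMSO alongside positive and negative controls, then read by ONE-Glo luminescence.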

[19] = qHTS assay to identify small molecule agonists of the estrogen related receptor (ERR) signaling pathway from Tox21 library (AID 1224849; calls by dose curve; further: nearly all actives have a fitted effect of over 15% in size); settings: ERR reporter cell line, ONE-Glo luciferase, 18 h; at 92.4 µM (top of the series) unless noted
How it was run: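 Quantitative HTS in agonist format: NTP ERR cell line, compounds transferred in DMSO after 6 h plating, 18 h incubation at 37 C, ONE-Glo luminescence endpoint.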

[20] = qHTS assay to identify small molecule agonists of the constitutive androstane receptor (CAR) signaling pathway - cell viability counter screen (AID 1224836); further: nearly all actives have a fitted effect of over 45% in size; further: potency means the concentration at half of the fitted maximal effect
How it was run: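 Viability read-out: CellTiter-Fluor fluorescence after 23 h compound exposure at 37 C/5% CO2 in double-stable HepG2-CYP2B6-hCAR cells, with PK11195 present at 0.75 uM final; compounds tested in 15-point titration.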

Row | SMILES | Potency [1] | Potency [2] | Potency [3] | Potency [4] | Potency [5] | Potency [6] | Potency [7] | Potency [8] | Potency [9] | Potency [10] | Potency [11] | Potency [12] | Potency [13] | Potency [14] | Potency [15] | Potency [16] | Potency [17] | Potency [18] | activity change, positive = activation [19] | Potency [20]
1 | BrCCCBr | inactive | inactive | inactive | inactive | inactive | inactive | inactive | inactive | inactive | inactive | inactive | inactive | inactive | inactive | inactive |  |  |  |  | 
2 | O=c1[nH]c2cc(Cl)ccc2n1C1CCNCC1 | inactive | inactive | inactive | inactive | inactive | inactive |  | inactive | inactive | inactive | inactive | inactive | inactive | inactive | inactive | inactive | inactive | inactive | 0.0547% [at 42.5 µM] | 
3 | COc1ccc2c(c1OC)C(=O)O[C@@H]2[C@H]1c2cc3c(cc2CCN1C)OCO3 | 9.59 µM (active) | inactive | 7.62 µM (active) | inactive | inactive |  | inactive | inactive | inactive |  | inactive | inactive | inactive | inactive | inactive |  |  |  |  | 
4 | Cc1cc2c3c(c1)C(c1ccccc1)=N[C@@H](NC(=O)c1ccncc1)C(=O)N3CC2 | inactive | inactive | inactive | inactive | inactive | inactive | inactive | inactive | inactive | inactive | inactive | inactive | inactive | inactive | inactive | inactive | inactive | inactive | -15.6% | 
5 | CNC(=O)O/N=C(\C)C(C)S(C)(=O)=O (centres undefined) | inactive | inactive | inactive |  |  | inactive | inactive | inactive | inactive | inactive | inactive | inactive | inactive | inactive | inactive | inactive | inactive | inactive | 7.13% [at 872 µM] | 
6 | C=CC(=O)[O][Sn]([CH2]CCC)([CH2]CCC)[CH2]CCC | 3.06 µM (active) | 35.6 µM (active) |  | 486 nM (active) | inactive | 1.72 µM (active) |  | 977 nM (active) |  |  | 1.42 µM (active) | 436 nM (active) | 389 nM (active) | inactive |  | 13.7 µM (active) | inactive | 1.37 µM (active) | -66.8% | 1.22 µM (active)
7 | Cc1ccc2cc3c(ccc4ccccc43)c3c2c1CC3 | inactive | 11.3 µM (active) |  | 865 nM (active) | inactive | inactive |  | inactive | inactive |  | inactive | inactive | inactive | inactive |  |  |  |  |  | inactive

From PubChem BioAssay (Tox21)
